# HT1080NT lethal: kills 2HG-producing HT-1080-NT fibrosarcoma cells | AID 686970 | Potency, µM (highest dose often 46.1 µM), usual class: cytotoxic | 360,000 tested, 1.6% active | HT-1080-NT fibrosarcoma viability, CellTiter-Glo ATP luminescence, 48 h;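 further: NT is the 2HG producing partner of a matched IDH1 knockdown line; nearly all actives have a fitted effect of over 55% in size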
#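 Compounds were tested in concentration-response format on HT-1080-NT cells for 48 hours at 37 degrees C. Cell viability came from CellTiter-Glo luminescence; curves were classified by r2, response magnitude and activity.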
# KB-3-1 tox: kills parental KB-3-1 adenocarcinoma cells; KB-3-1 viability, CellTiter-Glo ATP luminescence, 72 h; Potency, µM (doses to about 46.1 µM), hits mostly cytotoxic; 400,000 tested, 1.4% active; further: nearly all actives have a fitted effect of over 60% in size
#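 Screening of KB-3-1 cells (DMEM, 10% FBS, phenol-red free) ran from lowest to highest compound concentration; after 72 h at 37 °C viability was read luminescently and curves fitted.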
# SW480 rerep: DNA re-replication induction in SW480 cells; AID 624297; Potency, µM (top dose mostly 46.1 µM), usual class: activators; SW480 DNA re-replication, Hoechst DNA content imaging, 48 h; 340,000 tested, 1.8% active; further: nearly all actives have a fitted effect of over 55% in size
#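 250 cells/well; 23 nL cpd via pin tool; 48 hr, 37 C, 5% CO2; Hoechst 40 min; imager read of total nuclear intensity, ex 405/em 500-530 nm.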
# HT1080 IDH1KD tx: HT-1080 IDH1 knockdown cell toxicity (counter line) | Potency, µM (titrated, usually from 46.1 µM), actives largely listed as cytotoxic | AID 686971 | HT-1080 IDH1 knockdown viability, ATP luminescence, 48 h | 360,000 tested, 2% active
#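 Knockdown cells (IDH1KD HT-1080) received compounds 2 h after plating at 750 cells/well and were kept 48 h at 37 °C in 5% FBS RPMI. A CellTiter-Glo luminescence read gave % activity for curve fitting.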
# KB-V1 cytotox: KB-V1 MDR subline cytotoxicity. KB-V1 MDR cells viability, CellTiter-Glo, 72 h. Potency, µM (doses to about 46.1 µM), actives largely listed as cytotoxic. 400,000 tested, 3.4% active; further: nearly all actives have a fitted effect of over 60% in size
#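 Readout: CellTiter-Glo luminescence, 10 min after addition. Cells: KB-V1 MDR subline, 72 h at 37 degrees C with compound. Analysis: corrected, normalized data fitted to concentration-effect curves.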
# MCF10A rerep: DNA re-replication induction in MCF 10a cells; MCF 10A DNA re-replication, Hoechst nuclear intensity, 48 h; Potency, µM (top dose mostly 46.1 µM), hits mostly activators; 350,000 tested, 2.9% active; AID 624296; further: nearly all actives have a fitted effect of over 50% in size
# Numbers stand for hits; - = inactive; ? = inconclusive; . = no result shown; ! = not confirmed by another sample; [ ] = remark or other dose. Most compounds without a hit are left out; they make up all but 8% or so of the library. The call rests on the fitted dose curve; in most records, active means well fitted curve in the direction sought with a large enough effect; inconclusive means small, poorly fitted or top-dose-only effect, or another doubt; inactive means no such curve, though single readings can be large; an effect the other way counts as inactive or inconclusive.
SMILES,HT1080NT lethal,KB-3-1 tox,SW480 rerep,HT1080 IDH1KD tx,KB-V1 cytotox,MCF10A rerep
CO[C@@H]1CN(C)C(=O)c2ccc(NC(=O)C3CCCC3)cc2OC[C@@H](C)N(Cc2ccc(F)cc2)C[C@H]1C,-,?,.,-,23µM,.
COc1ccc(/C=C2/CCCC(CN(C)C)C2=O)cc1 (centres undefined),-,?,9.2µM,8.2µM,?,2.91µM
O=C(NCC12CC3CC(CC(C3)C1)C2)c1cc2nc(-c3ccc(Cl)cc3)cc(C(F)(F)F)n2n1,.,-,.,.,-,.
Cc1ccc2nc(SCC(=O)Nc3cccc([N+](=O)[O-])c3)[nH]c2c1,-,-,-,?,14.6µM,-
Cc1cc(C(=O)OCC(=O)NC2CCCCC2)c(C)o1,-,-,-,-,-,-
CNC(=O)C1CCC(Cn2c(=O)c3sccc3n(CC(=O)NCc3ccccc3)c2=O)CC1 (centres undefined),.,-,.,.,-,.
O=C(CN1C(=O)NC2(CCCCCCC2)C1=O)NC1CCCc2ccccc21 (centres undefined),-,-,.,-,-,-
C=Cc1c(C)/c2[n-]/c1=C\c1[n-]c(c(CC)c1C)/C=c1\[n-]c3c(c1C)C(=O)C(C(=O)[O-])C=3c1[n-]c(c(C)c1CCC(=O)[O-])\C=2.[Cu].[Na+].[Na+] (centres undefined),.,.,-,.,.,-
CCc1ccc(S(=O)(=O)/N=C2\C=C(Nc3ccc(O)cc3)C(=O)c3ccccc32)cc1,2.9µM,2.9µM,5.8µM,2.9µM,?,3.7µM
COc1ccccc1-c1c(C#N)c(N)nc2c1CCc1ccccc1-2,15µM,13µM,21µM,16µM,16µM,?
COc1cc(C(=O)OCC(=O)N2c3ccccc3NC(=O)C2(C)C)ccc1OCC(C)C,-,-,-,-,20.6µM,?
COc1cccc(NC(=O)CNC(=O)Cn2c(C)cc3ccccc3c2=O)c1,.,-,.,.,-,.
COc1ccc(CN(C)S(=O)(=O)c2nnc(NC(=O)C(C)C)s2)cc1OC,.,?,.,.,-,.
Cn1cnc([N+](=O)[O-])c1Oc1ccc2ccccc2c1,-,?,6.5µM,?,?,4.1µM
COc1ccc(C2c3c(ncn(CCN4CCOCC4)c3=N)Oc3ccc4ccccc4c32)cc1OC (centres undefined),?,?,?,15.8µM!,23.1µM,?
CCOc1ccc(Cl)cc1S(=O)(=O)N1CCN(c2ccc(C)c(C)c2)CC1,-,-,?,-,15µM,-
CNC(=S)N/N=C/c1ccc(-c2cccc(C(=O)O)c2)o1,?,15µM,-,?,21µM,-
COc1ccc(OC)c(N(C)S(=O)(=O)c2ccc3c(c2)NC(=O)CC(=O)N3)c1,.,-,.,.,?,.
Cn1c(COc2ccccc2)nnc1SCCSc1nnc(COc2ccccc2)n1C,-,-,-,-,?,-
Cc1ccc(C#CC[N+]2(CC#Cc3ccc(C)cc3)CCCCC2)cc1,20.6µM,?,-,14.6µM,-,-
CCCCC[C@H]1CN(Cc2ccccc2)C(=O)[C@@H]1CC(=O)NCc1ccc(OC)cc1,-,?,-,-,18.4µM!,-
CCn1c(SCC(N)=O)nc2c(c1=O)C1(CCCC1)Cc1ccccc1-2,-,-,-,-,-,?
Cc1cccc(C)c1OCCn1c(C2CC(=O)N(Cc3ccc(F)cc3)C2)nc2ccccc21 (centres undefined),.,-,.,.,-,.
Cc1cc(C(=O)N2CCN(c3cccc(Cl)c3)CC2)c(C)o1,?,23µM,?,16µM,-,?
Cc1cc(C)c2c(c1)/C(=N/Nc1ccc(S(N)(=O)=O)cc1[N+](=O)[O-])CCC2,-,-,-,-,?,2.3µM
SMILES,HT1080NT lethal,KB-3-1 tox,SW480 rerep,HT1080 IDH1KD tx,KB-V1 cytotox,MCF10A rerep
CC(C)CN1C(=O)c2ccc(NC(=O)c3ccco3)cc2C1=O,-,-,-,-,-,-
O=C(Nc1ccc(Nc2ccccc2)cc1)c1ccccc1F,-,-,4.61µM,-,-,?
CCOC(=O)c1scc(-c2ccccc2)c1S(=O)(=O)Nc1ccc(N(C)C)cc1,.,-,.,.,-,.
O=C(NCC(c1ccc2c(c1)OCO2)N1CCOCC1)c1cccc(Cl)c1 (centres undefined),.,-,.,.,?,.
CC(C)c1ccc(C(=O)N2CCCC(c3cc(C(=O)Nc4ccccc4Cl)no3)C2)cc1 (centres undefined),-,18.4µM,.,-,?,.
Cc1cc(C)cc(NC2=CC(=O)CC(c3ccco3)C2)c1 (centres undefined),-,-,-,-,16µM,-

# High-throughput results from PubChem BioAssay.
